Laboratory results: PubChem BioAssay (Tox21)
A number with no mark means an inactive call. Results filed as inconclusive are left out. Where a call stands in place of a potency, no number is given. Calls of active or inactive are those of the source. Calls follow the shape of the dose curve; as a rule, active = well fitted curve in the direction sought with a large enough effect in the repeat runs; inconclusive = weak or mixed curves; inactive = no such curve, though single readings can be large; an effect the other way counts as inactive or inconclusive.

Experiments:
[1] = A CellTox Green Cytotoxicity Assay to monitor cytotoxicity in HEK293 cells - 40 hour (AID 1224871); also: nearly all actives have a fitted effect of over 45% in size; also: potency is read from the fitted curve at half-maximal effect
Procedure, shortened: (§1)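 Dead-cell fluorescence measured kinetically: asymmetric cyanine dye, HEK293, 600 cells/well, 5 h settle, 23 nL cpd/DMSO, 37 C, reads 0–40 h every 8 h.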

[2] = qHTS RealTime-Glo MT Cell Viability Assay in HEK293 cells - 16 hour (AID 1224872); also: nearly all actives have a fitted effect of over 50% in size; also: potency is read from the fitted curve at half-maximal effect
Procedure, shortened: (§2)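 Homogeneous bioluminescent viability format in HEK293 cells (600 cells/well). Following 5 h at 37 C/5% CO2, 23 nL compound was pintooled; the signal was measured repeatedly during 40 h incubation.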

[3] = qHTS RealTime-Glo MT Cell Viability Assay in HepG2 cells - 8 hour (AID 1224873); also: nearly all actives have a fitted effect of over 55% in size
Procedure, shortened: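 Real-time viability: cells seeded at 600 per well together with NanoLuc and cell-permeant prosubstrate, compounds added after 5 h incubation. Luminescence tracked at 0, 8, 16, 24, 32 and 40 h of exposure.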

[4] = qHTS RealTime-Glo MT Cell Viability Assay in HEK293 cells - 40 hour (AID 1224874); details: RealTime-Glo luminescence; max response: stronger effect = lower value; also: nearly all actives have a fitted effect of over 50% in size; also: potency is read from the fitted curve at half-maximal effect
Procedure, shortened: (§3)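 600 HEK293 cells per well, dispensed already mixed with RealTime-Glo MT reagents. Compound dosing came 5 h later. The same wells were read for luminescence at 0, 8, 16, 24, 32 and 40 h of exposure at 37 C.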

[5] = A CellTox Green Cytotoxicity Assay to monitor cytotoxicity in HEK293 cells - 24 hour (AID 1224875); also: nearly all actives have a fitted effect of over 45% in size; also: potency is read from the fitted curve at half-maximal effect
Procedure, shortened: as §1

[6] = A CellTox Green Cytotoxicity Assay to monitor cytotoxicity in HepG2 cells - 16 hour (AID 1224876); also: nearly all actives have a fitted effect of over 45% in size
Procedure, shortened: (§4)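 First, HepG2 cells (600/well) mixed with reagent were plated; second, after 5 h at 37 C they received compounds via pintool; third, fluorescence was measured at 0 h through 40 h at 8 h intervals.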

[7] = A CellTox Green Cytotoxicity Assay to monitor cytotoxicity in HepG2 cells - 24 hour (AID 1224878); also: nearly all actives have a fitted effect of over 45% in size; also: potency is read from the fitted curve at half-maximal effect
Procedure, shortened: as §4

[8] = A CellTox Green Cytotoxicity Assay to monitor cytotoxicity in HepG2 cells - 40 hour (AID 1224879); also: nearly all actives have a fitted effect of over 40% in size; also: potency is read from the fitted curve at half-maximal effect
Procedure, shortened: as §4

[9] = qHTS RealTime-Glo MT Cell Viability Assay in HEK293 cells - 0 hour (AID 1224880)
Procedure, shortened: as §3

[10] = A CellTox Green Cytotoxicity Assay to monitor cytotoxicity in HEK293 cells - 32 hour (AID 1224881); also: nearly all actives have a fitted effect of over 40% in size; also: potency is read from the fitted curve at half-maximal effect
Procedure, shortened: as §1

[11] = A CellTox Green Cytotoxicity Assay to monitor cytotoxicity in HepG2 cells - 0 hour (AID 1224882); also: nearly all actives have a fitted effect of over 35% in size
Procedure, shortened: as §4

[12] = A CellTox Green Cytotoxicity Assay to monitor cytotoxicity in HepG2 cells - 32 hour (AID 1224883); also: nearly all actives have a fitted effect of over 50% in size; also: potency is read from the fitted curve at half-maximal effect
Procedure, shortened: as §4

[13] = A CellTox Green Cytotoxicity Assay to monitor cytotoxicity in HEK293 cells - 8 hour (AID 1224884); also: nearly all actives have a fitted effect of over 35% in size
Procedure, shortened: as §1

[14] = qHTS RealTime-Glo MT Cell Viability Assay in HepG2 cells - 16 hour (AID 1224885); also: nearly all actives have a fitted effect of over 50% in size
Procedure, shortened: (§5)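 Cell number in HepG2 cultures estimated from NanoLuc luminescence generated by metabolic reduction of a prosubstrate by living cells. The homogeneous, nonlytic format allowed repeated reads at 0, 8, 16, 24, 32 and 40 h of compound exposure.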

[15] = qHTS RealTime-Glo MT Cell Viability Assay in HEK293 cells - 24 hour (AID 1224886); also: nearly all actives have a fitted effect of over 50% in size; also: potency is read from the fitted curve at half-maximal effect
Procedure, shortened: as §2

[16] = qHTS RealTime-Glo MT Cell Viability Assay in HEK293 cells - 8 hour (AID 1224887)
Procedure, shortened: as §3

[17] = A CellTox Green Cytotoxicity Assay to monitor cytotoxicity in HEK293 cells - 16 hour (AID 1224888); also: nearly all actives have a fitted effect of over 35% in size
Procedure, shortened: as §1

[18] = qHTS RealTime-Glo MT Cell Viability Assay in HepG2 cells - 0 hour (AID 1224889); also: nearly all actives have a fitted effect of over 50% in size
Procedure, shortened: as §5

[19] = A CellTox Green Cytotoxicity Assay to monitor cytotoxicity in HepG2 cells - 8 hour (AID 1224890); also: nearly all actives have a fitted effect of over 45% in size
Procedure, shortened: as §4

[20] = qHTS RealTime-Glo MT Cell Viability Assay in HepG2 cells - 32 hour (AID 1224877); also: nearly all actives have a fitted effect of over 55% in size
Procedure, shortened: as §5

O=C(O)c1cccc(Cl)c1
Potency [1]: inactive
Potency [2]: inactive
Potency [3]: inactive
max response [4]: 4.06%
Potency [5]: inactive
Potency [6]: inactive
Potency [7]: inactive
Potency [8]: inactive
outcome [9]: inactive
Potency [10]: inactive
outcome [11]: inactive
Potency [12]: inactive
Potency [13]: inactive
Potency [14]: inactive
Potency [15]: inactive
Potency [16]: inactive
Potency [17]: inactive
Potency [18]: inactive
Potency [19]: inactive

N#CC(Cl)(Cl)Cl
Potency [1]: inactive
Potency [2]: inactive
Potency [3]: inactive
max response [4]: 3.49%
Potency [5]: inactive
Potency [6]: inactive
Potency [7]: inactive
Potency [8]: inactive
outcome [9]: inactive
Potency [10]: inactive
outcome [11]: inactive
Potency [12]: inactive
Potency [14]: inactive
Potency [15]: inactive
Potency [16]: inactive
Potency [17]: inactive
Potency [18]: inactive
Potency [19]: inactive

C=C(C)CN(CC)c1c([N+](=O)[O-])cc(C(F)(F)F)cc1[N+](=O)[O-]
Potency [1]: inactive
Potency [2]: inactive
Potency [3]: inactive
max response [4]: 0.654%
Potency [5]: inactive
Potency [6]: inactive
Potency [7]: inactive
Potency [8]: inactive
outcome [9]: inactive
Potency [10]: inactive
outcome [11]: inactive
Potency [12]: inactive
Potency [14]: inactive
Potency [15]: inactive
Potency [17]: inactive
Potency [18]: inactive

CNC(=O)N(C)c1nc2ccccc2s1
Potency [1]: inactive
Potency [2]: inactive
Potency [3]: inactive
max response [4]: -18.7%
Potency [5]: inactive
Potency [6]: inactive
Potency [20]: inactive
Potency [7]: inactive
Potency [8]: inactive
outcome [9]: inactive
Potency [10]: inactive
outcome [11]: inactive
Potency [12]: inactive
Potency [14]: inactive
Potency [15]: inactive
Potency [16]: inactive
Potency [17]: inactive
Potency [19]: inactive

CC(C)CP(=S)(S)CC(C)C
Potency [1]: inactive
Potency [2]: inactive
Potency [3]: inactive
max response [4]: 3.1%
Potency [5]: inactive
Potency [6]: inactive
Potency [20]: inactive
Potency [7]: inactive
Potency [8]: inactive
outcome [9]: inactive
Potency [10]: inactive
Potency [12]: inactive
Potency [13]: inactive
Potency [14]: inactive
Potency [15]: inactive
Potency [16]: inactive
Potency [17]: inactive
Potency [18]: inactive

COc1cccc(C(=O)NN(C(=O)c2cc(C)cc(C)c2)C(C)(C)C)c1C
Potency [1]: inactive
Potency [2]: inactive
Potency [3]: inactive
max response [4]: -10%
Potency [5]: inactive
Potency [6]: inactive
Potency [7]: 0.616 µM (active)
Potency [8]: inactive
outcome [9]: inactive
Potency [10]: inactive
outcome [11]: inactive
Potency [12]: inactive
Potency [13]: inactive
Potency [14]: inactive
Potency [15]: inactive
Potency [16]: inactive
Potency [17]: inactive
Potency [18]: inactive
Potency [19]: inactive

CCCCOC(=O)c1ccccc1N
Potency [1]: 49.3 µM (active)
Potency [2]: inactive
Potency [3]: inactive
max response [4]: 0.429%
Potency [6]: inactive
Potency [20]: inactive
Potency [7]: 49.3 µM (active)
Potency [8]: 55.3 µM (active)
outcome [9]: inactive
outcome [11]: inactive
Potency [13]: inactive
Potency [14]: inactive
Potency [15]: inactive
Potency [16]: inactive
Potency [18]: inactive

c1cc[c]([Hg][c]2ccccc2)cc1
Potency [1]: 34.7 µM (active)
Potency [2]: 34.7 µM (active)
Potency [3]: inactive
Potency [4]: 24.5 µM (active)
Potency [5]: 43.6 µM (active)
Potency [6]: inactive
Potency [7]: 43.6 µM (active)
Potency [8]: 49 µM (active)
outcome [9]: inactive
Potency [10]: 38.9 µM (active)
outcome [11]: inactive
Potency [12]: 49 µM (active)
Potency [13]: inactive
Potency [14]: inactive
Potency [15]: 34.7 µM (active)
Potency [18]: inactive
Potency [19]: inactive
